According to PubChem BioAssay AID449762 (Southern Research Specialized Biocontainment Screening …, 2010):
The campaign covered roughly 330,000 compounds. About 1,900 (0.58%) were called active. Another 4% or so got no clear call; they are omitted. These entries were drawn from the full list. Entries with a potency or affinity are not part of this list. Unmarked numbers belong to inactive results. No stated cut-off is given here; in the data, inconclusive means inhibition above about 70% without an active follow-up result; inactive means below that.

Assay: M. tuberculosis growth inhibition, HTS (AID 449762);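 further: bacterial growth assessed after seven days of incubation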
Conditions: M. tuberculosis H37Rv growth inhibition, 7H9 media; at 25 µM; active compounds read high

Compound	inhibition [%]
COc1ccc(NS(=O)(=O)c2cccc(C(=O)Nc3cccc(C(=O)O)c3)c2)cc1	-7.77
COc1cc(/C=N/NC(=O)COc2ccccc2C)ccc1OC(=O)c1cccs1	-7.68
CCOc1cc(/C=N/NC(=O)COc2ccc(C)cc2)ccc1OC(=O)c1cccs1	8.62
COC(=O)c1cc(S(=O)(=O)Nc2nn(C)c3ccccc23)oc1C	1.72
COCCN(C(=O)COC(=O)CSc1ccc2ccccc2c1)c1c(N)n(Cc2ccccc2)c(=O)[nH]c1=O	0.46
C=CCNC(=O)c1onc(CSc2ccncc2)c1C(=O)NCC=C	-11.3
Cc1ccc(S(=O)(=O)n2nc(C)c(S(=O)(=O)N3CCOCC3)c2C)cc1	-4.96
Cc1ccc(-c2cc(C(F)(F)F)n3ncc(C(=O)N4CCCCC4c4cccnc4)c3n2)cc1 (configuration not stated)	-0.42
O=C(c1cnn2c(C(F)(F)F)cc(-c3ccccc3)nc12)N1CCCCC1c1cccnc1 (configuration not stated)	61.7
CC(C)N(C(=O)[C@H]1CC(CC(=O)NCC23CC4CC(CC(C4)C2)C3)C(=O)N2CCc3c([nH]c4ccccc34)[C@]12C)C(C)C (some centres not stated)	69.1
C[C@]12c3[nH]c4ccccc4c3CCN1C(=O)C(CC(=O)NCC13CC4CC(CC(C4)C1)C3)C[C@@H]2C(=O)N1CCCCC1 (some centres not stated)	21.5
COc1cc([N+](=O)[O-])ccc1NC(=O)NCc1ccco1	-4.54
COc1ccccc1CNC(=O)c1c(-c2ccccc2)nn(-c2ccccc2)c1C	6.07
CC(=O)c1c(N2CCOCC2)[nH]c(-c2ccccc2)nc1=S	43.5
CC(=O)c1c(N2CCN(Cc3ccccc3)CC2)[nH]c(-c2ccccc2)nc1=S	-2.96
CC(C)[C@H](NC(=O)[C@@H]1Cc2ccccc2CN1C(=O)OC(C)(C)C)C(=O)NCc1ccco1	2.19
COc1ccc([N+](=O)[O-])cc1NS(=O)(=O)c1cccc(C(=O)OC2CCOC2=O)c1 (configuration not stated)	-6.35
O=C(NCCc1csc(-c2cccnc2)n1)c1ccccc1	-11.6
O=C1CN(C(=O)OCc2ccccc2)c2ccccc2N1	-1.7

Compound	inhibition [%]
O=C(NCc1ccccc1CN1CCCC1)c1cccc(S(=O)(=O)N2CCCC2)c1	-11.2
CN(c1ccccc1)S(=O)(=O)c1ccc(Cl)c(C(=O)NCc2ccccc2CN2CCCC2)c1	-5.7
CC1CCCCC1NC(=O)c1cc(=O)[nH]c2ccccc12 (configuration not stated)	-4.11
CC1CCCCC1NC(=O)c1ccc2c(c1)OCCO2 (configuration not stated)	8.58
Cc1ccc(C(OC(=O)c2ccco2)C(=O)NCc2cccs2)cc1 (configuration not stated)	3.55
O=C(O)c1cccc(NC(=S)NC(=O)c2ccc(-c3ccc(Cl)cc3)o2)c1	1.13
Cc1cc2ncn(C(=O)c3ccc4c(c3)OCO4)c2cc1C	6.27
Cc1cccc(C(=O)Nc2ccc(S(=O)(=O)N3CCOCC3)cc2)c1[N+](=O)[O-]	6.13
COc1ccccc1-c1nnc(Nc2nc3c(OC)cccc3s2)o1	6.89
COc1cccc2sc(Nc3nnc(-c4ccccc4Cl)o3)nc12	46.2
COc1cccc(CN2CCN(Cc3cc4ccccc4o3)CC2CCO)c1 (configuration not stated)	-6.38
CC(C)OCCCn1c(-c2ccc(Br)cc2)c[nH]c1=S	8.53
COc1ccc(OC)c(-n2c(-c3cccc(O)c3)n[nH]c2=S)c1	2.31
CCN(CC)C(=O)c1ccc(Oc2ccc([N+](=O)[O-])cc2Cl)cc1	4.15
CCN(CC)C(=O)c1cc2cc([N+](=O)[O-])ccc2s1	6.23
O=C(COc1ccc(Br)cc1)N1CCc2ccccc2C1	1.78
CC(C)C(NC(=O)c1c(F)cccc1F)C(=O)N1CCN(c2ccccc2F)CC1 (configuration not stated)	5.13
O=C(/C(=N\Nc1ccc(Br)cc1)Sc1nnnn1-c1ccccc1)c1ccccc1	2.41
O=C(O)c1ccc(N=N/C(=N\Nc2ccc(C(=O)O)cc2)c2ccccc2)cc1	11.8

Compound	inhibition [%]
O=C(Cc1n[nH]c(=O)c2ccccc12)Nc1cccc(S(=O)(=O)N2CCCCCC2)c1	34.4
c1ccc(Cn2nnc3c(N4CCCC4)ncnc32)cc1	1.78
c1ccc(Cn2nnc3c(N4CCc5ccccc54)ncnc32)cc1	-4.04
CC(c1ccccc1)n1cnc2ccccc2c1=O (configuration not stated)	3.81
CCOC(=O)Cn1c(C(C)=O)nc2ccccc21	-5.86
CCOc1ccc2nc(SC3CC(=O)N(c4ccc(OC)cc4OC)C3=O)sc2c1 (configuration not stated)	37.3
COc1cccc(COC(=O)Nc2ccccc2F)c1	4.89
COc1cccc(C(=O)NC2CC3CCCC(C2)N3CC(=O)Nc2ccccc2)c1 (configuration not stated)	46.8
CN(C)c1ccc(NC(=O)CN2C3CCCC2CC(NC(=O)c2ccccc2)C3)cc1 (configuration not stated)	49
COc1ccc(OC)c(NC(=O)CN2C(=O)NC3(CCCc4ccccc43)C2=O)c1 (configuration not stated)	0.98
COc1ccc(NC(=O)CN2C(=O)NC3(CCCc4ccccc43)C2=O)c(OC)c1 (configuration not stated)	-0.44
COc1ccc(N2CCN(C3CCCN(Cc4ccccc4OCCO)C3)CC2)cc1 (configuration not stated)	-8.3
CS(=O)(=O)N(CC(=O)N1CCCC1)c1ccccc1F	-1.03
O=C(Nc1ccc2c(c1)CCCN2C(=O)c1cccs1)c1cccc(F)c1	25.3
CC1=NN(c2ccccc2)C(=O)/C1=C/c1c(C)[nH]n(-c2ccc(C)cc2)c1=O	3.09
CC1=NN(c2ccccc2)C(=O)/C1=C/c1c(O)n(-c2ccc(F)cc2)[nH]c1=O	-0.04
Cc1ccc(-c2nc(N)n(S(C)(=O)=O)n2)cc1	-7.35
Nc1c2c(nc3sc4c(c13)CCCC4)CCCCCC2	11.9
Nc1nc2sc3c(c2c(=O)s1)CCCC3	-5.9
